{"source": "the supplement of paper PMC10037445", "key": {"[1]": {"system": "RAW-Dual", "assay": "NF-kB SEAP reporter activity, fold change vs agonist alone; higher = enhanced NF-kB activity", "summary_of_the_method": "(§1)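 Reporter activity is given as fold change relative to agonist-alone wells. To measure it, 50 nL of library stock was pin-tooled onto RAW-Dual macrophages (50,000 cells/well, DMEM, 384-well plates), a PRR agonist followed 1 h later, and cells stayed at 37 °C, 5% CO2. Twenty hours on, supernatant was assayed for IRF (QuantiLuc luminescence) and NF-κB (QuantiBlue, 620 nm absorbance), and wells under 70% of agonist-control IncuCyte confluency in both mask sets were marked cytotoxic.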"}, "[2]": {"system": "RAW-Dual", "assay": "NF-kB SEAP reporter activity, fold change vs agonist alone; cytotoxicity flag (confluency mask): not cytotoxic; library stock concentration (final ~1000-fold dilution): 10 mM; higher = enhanced NF-kB activity", "summary_of_the_method": "as §1"}, "[3]": {"system": "RAW-Dual", "assay": "NF-kB SEAP reporter activity, fold change vs agonist alone; cytotoxicity flag (confluency mask): cytotoxic (confluency <70% of control); library stock concentration (final ~1000-fold dilution): 10 mM; higher = enhanced NF-kB activity", "summary_of_the_method": "as §1"}, "[4]": {"system": "RAW-Dual", "assay": "NF-kB SEAP reporter activity, fold change vs agonist alone; cytotoxicity flag (confluency mask): not cytotoxic; library stock concentration (final ~1000-fold dilution): 10 mM water; higher = enhanced NF-kB activity", "summary_of_the_method": "as §1"}, "[5]": {"details": "library stock concentration (final ~1000-fold dilution): 10 mM, cytotoxicity flag (confluency mask): not cytotoxic, agonist: Imiquimod (TLR7) […]"}, "[6]": {"details": "library stock concentration (final ~1000-fold dilution): 10 mM, cytotoxicity flag (confluency mask): not cytotoxic, agonist: MPLA (TLR4) […]"}, "[7]": {"details": "agonist: ODN 1826 (TLR9) 0.5 ug/mL"}, "[8]": {"details": "agonist: Pam2CSK4 (TLR2/6) 0.1 ug/mL"}, "[9]": {"details": "agonist: Pam3CSK4 (TLR2/1) 0.1 ug/mL"}, "[10]": {"details": "library stock concentration (final ~1000-fold dilution): 10 mM, cytotoxicity flag (confluency mask): cytotoxic (confluency <70% of control), agonist: Imiquimod (TLR7) […]"}, "[11]": {"details": "library stock concentration (final ~1000-fold dilution): 10 mM, cytotoxicity flag (confluency mask): cytotoxic (confluency <70% of control), agonist: MPLA (TLR4) […]"}, "[12]": {"details": "library stock concentration (final ~1000-fold dilution): 10 mM water, cytotoxicity flag (confluency mask): not cytotoxic, agonist: Imiquimod (TLR7) […]"}, "[13]": {"details": "library stock concentration (final ~1000-fold dilution): 10 mM water, cytotoxicity flag (confluency mask): not cytotoxic, agonist: MPLA (TLR4) […]"}}, "note": "Whole data set: some 2,900 compounds, median “NF-kB SEAP reporter activity, fold change vs agonist alone” near 0.99, cut for the highest 2% near 2.6. The list comes from a sample in which the highest values are over-represented; it also holds similar structures and randomly drawn compounds."}
{"smiles": "CC1CCC/C=C/C2CC(O)CC2C(O)/C=C/C(=O)O1", "note": "(stereo not drawn)", "values": [{"measurement": "NF-kB SEAP reporter activity", "setting": "[1]; [5]", "value": 1.48}, {"measurement": "NF-kB SEAP reporter activity", "setting": "[1]; [6]", "value": 0.636}, {"measurement": "NF-kB SEAP reporter activity", "setting": "[2]; agonist: LPS (TLR4) 0.1 ug/mL", "value": 0.305}, {"measurement": "NF-kB SEAP reporter activity", "setting": "[2]; [7]", "value": 0.297}, {"measurement": "NF-kB SEAP reporter activity", "setting": "[2]; [8]", "value": 0.209}, {"measurement": "NF-kB SEAP reporter activity", "setting": "[2]; [9]", "value": 0.469}]}
{"smiles": "O=C(O)CCCc1ccc(N(CCCl)CCCl)cc1", "values": [{"measurement": "NF-kB SEAP reporter activity", "setting": "[1]; [5]", "value": 0.998}, {"measurement": "NF-kB SEAP reporter activity", "setting": "[1]; [6]", "value": 1}, {"measurement": "NF-kB SEAP reporter activity", "setting": "[2]; agonist: LPS (TLR4) 0.1 ug/mL", "value": 0.89}, {"measurement": "NF-kB SEAP reporter activity", "setting": "[2]; [7]", "value": 1.04}, {"measurement": "NF-kB SEAP reporter activity", "setting": "[2]; [8]", "value": 1.21}, {"measurement": "NF-kB SEAP reporter activity", "setting": "[2]; [9]", "value": 1.24}]}
{"smiles": "Cn1c(CCCCCCC(=O)NO)nc2cc(N(CCCl)CCCl)ccc21", "values": [{"measurement": "NF-kB SEAP reporter activity", "setting": "[1]; [10]", "value": 1.62}, {"measurement": "NF-kB SEAP reporter activity", "setting": "[1]; [11]", "value": 2.33}, {"measurement": "NF-kB SEAP reporter activity", "setting": "[3]; agonist: LPS (TLR4) 0.1 ug/mL", "value": 3.35}, {"measurement": "NF-kB SEAP reporter activity", "setting": "[3]; [7]", "value": 1.5}, {"measurement": "NF-kB SEAP reporter activity", "setting": "[3]; [8]", "value": 1.55}, {"measurement": "NF-kB SEAP reporter activity", "setting": "[3]; [9]", "value": 1.91}]}
{"smiles": "Cl.O=C(O)Cc1c[nH]cn1", "values": [{"measurement": "NF-kB SEAP reporter activity", "setting": "[1]; [5]", "value": 0.935}, {"measurement": "NF-kB SEAP reporter activity", "setting": "[1]; [6]", "value": 1.05}, {"measurement": "NF-kB SEAP reporter activity", "setting": "[2]; agonist: LPS (TLR4) 0.1 ug/mL", "value": 1.34}, {"measurement": "NF-kB SEAP reporter activity", "setting": "[2]; [7]", "value": 0.991}, {"measurement": "NF-kB SEAP reporter activity", "setting": "[2]; [8]", "value": 0.973}, {"measurement": "NF-kB SEAP reporter activity", "setting": "[2]; [9]", "value": 0.728}]}
{"smiles": "CNC1C(O)C(OC2C(N)CC(N)C(OC3OC(C(C)O)C(O)C(O)C3N)C2O)OCC1(C)O.O=S(=O)(O)O.O=S(=O)(O)O", "note": "(stereo not drawn)", "values": [{"measurement": "NF-kB SEAP reporter activity", "setting": "[1]; [12]", "value": 0.947}, {"measurement": "NF-kB SEAP reporter activity", "setting": "[1]; [13]", "value": 1.07}, {"measurement": "NF-kB SEAP reporter activity", "setting": "[4]; agonist: LPS (TLR4) 0.1 ug/mL", "value": 1.15}, {"measurement": "NF-kB SEAP reporter activity", "setting": "[4]; [7]", "value": 1.26}, {"measurement": "NF-kB SEAP reporter activity", "setting": "[4]; [8]", "value": 1.15}, {"measurement": "NF-kB SEAP reporter activity", "setting": "[4]; [9]", "value": 1.12}]}
{"smiles": "CC12NC(Cc3ccccc31)c1ccccc12.O=C(O)/C=C\\C(=O)O", "note": "(stereo not drawn)", "values": [{"measurement": "NF-kB SEAP reporter activity", "setting": "[1]; [5]", "value": 1.16}, {"measurement": "NF-kB SEAP reporter activity", "setting": "[1]; [6]", "value": 1.1}, {"measurement": "NF-kB SEAP reporter activity", "setting": "[2]; agonist: LPS (TLR4) 0.1 ug/mL", "value": 1.25}, {"measurement": "NF-kB SEAP reporter activity", "setting": "[2]; [7]", "value": 0.851}, {"measurement": "NF-kB SEAP reporter activity", "setting": "[2]; [8]", "value": 1.13}, {"measurement": "NF-kB SEAP reporter activity", "setting": "[2]; [9]", "value": 1.15}]}
{"smiles": "COc1cc(C)[nH]c(=O)c1CNC(=O)c1c(C)n(C(C)C2CCN(CC(F)(F)F)CC2)c2ccccc12", "note": "(stereo not drawn)", "values": [{"measurement": "NF-kB SEAP reporter activity", "setting": "[1]; [5]", "value": 0.35}, {"measurement": "NF-kB SEAP reporter activity", "setting": "[1]; [6]", "value": 0.914}, {"measurement": "NF-kB SEAP reporter activity", "setting": "[2]; agonist: LPS (TLR4) 0.1 ug/mL", "value": 0.78}, {"measurement": "NF-kB SEAP reporter activity", "setting": "[2]; [7]", "value": 0.953}, {"measurement": "NF-kB SEAP reporter activity", "setting": "[2]; [8]", "value": 0.647}, {"measurement": "NF-kB SEAP reporter activity", "setting": "[2]; [9]", "value": 0.74}]}
{"smiles": "CC(N)C(=O)NC(CO)C(=O)NC(C(=O)NC(C(=O)NC(C(=O)NC(CC(N)=O)C(=O)NC(Cc1ccc(O)cc1)C(=O)NC(C(N)=O)C(C)O)C(C)O)C(C)O)C(C)O", "note": "(stereo not drawn)", "values": [{"measurement": "NF-kB SEAP reporter activity", "setting": "[1]; [12]", "value": 0.968}, {"measurement": "NF-kB SEAP reporter activity", "setting": "[1]; [13]", "value": 1.05}, {"measurement": "NF-kB SEAP reporter activity", "setting": "[4]; agonist: LPS (TLR4) 0.1 ug/mL", "value": 1.17}, {"measurement": "NF-kB SEAP reporter activity", "setting": "[4]; [7]", "value": 1.25}, {"measurement": "NF-kB SEAP reporter activity", "setting": "[4]; [8]", "value": 1.16}, {"measurement": "NF-kB SEAP reporter activity", "setting": "[4]; [9]", "value": 1.06}]}
{"smiles": "C=C(C)C1Cc2c(ccc3c2OC2COc4cc(OC)c(OC)cc4C2C3=O)O1", "note": "(stereo not drawn)", "values": [{"measurement": "NF-kB SEAP reporter activity", "setting": "[1]; [5]", "value": 1.87}, {"measurement": "NF-kB SEAP reporter activity", "setting": "[1]; [6]", "value": 1.85}, {"measurement": "NF-kB SEAP reporter activity", "setting": "[2]; agonist: LPS (TLR4) 0.1 ug/mL", "value": 3.13}, {"measurement": "NF-kB SEAP reporter activity", "setting": "[2]; [7]", "value": 2.36}, {"measurement": "NF-kB SEAP reporter activity", "setting": "[2]; [8]", "value": 1.27}, {"measurement": "NF-kB SEAP reporter activity", "setting": "[2]; [9]", "value": 1.45}]}
{"smiles": "CCC1=CC2CN3CCc4c([nH]c5ccccc45)C(C(=O)OC)(C2)C13", "note": "(stereo not drawn)", "values": [{"measurement": "NF-kB SEAP reporter activity", "setting": "[1]; [5]", "value": 1.03}, {"measurement": "NF-kB SEAP reporter activity", "setting": "[1]; [6]", "value": 1.11}, {"measurement": "NF-kB SEAP reporter activity", "setting": "[2]; agonist: LPS (TLR4) 0.1 ug/mL", "value": 1.04}, {"measurement": "NF-kB SEAP reporter activity", "setting": "[2]; [7]", "value": 1.06}, {"measurement": "NF-kB SEAP reporter activity", "setting": "[2]; [8]", "value": 0.935}, {"measurement": "NF-kB SEAP reporter activity", "setting": "[2]; [9]", "value": 1.03}]}
{"smiles": "COC1=CC2C3Cc4ccc(OC)c(O)c4C2(CCN3C)CC1=O.Cl", "note": "(stereo not drawn)", "values": [{"measurement": "NF-kB SEAP reporter activity", "setting": "[1]; [5]", "value": 0.858}, {"measurement": "NF-kB SEAP reporter activity", "setting": "[1]; [6]", "value": 0.999}, {"measurement": "NF-kB SEAP reporter activity", "setting": "[2]; agonist: LPS (TLR4) 0.1 ug/mL", "value": 0.877}, {"measurement": "NF-kB SEAP reporter activity", "setting": "[2]; [7]", "value": 0.884}, {"measurement": "NF-kB SEAP reporter activity", "setting": "[2]; [8]", "value": 1.16}, {"measurement": "NF-kB SEAP reporter activity", "setting": "[2]; [9]", "value": 1.09}]}
{"smiles": "CN1C2CC(OC(=O)C(CO)c3ccccc3)CC1C1OC12", "note": "(stereo not drawn)", "values": [{"measurement": "NF-kB SEAP reporter activity", "setting": "[1]; [5]", "value": 0.917}, {"measurement": "NF-kB SEAP reporter activity", "setting": "[1]; [6]", "value": 1.04}, {"measurement": "NF-kB SEAP reporter activity", "setting": "[2]; agonist: LPS (TLR4) 0.1 ug/mL", "value": 1.23}, {"measurement": "NF-kB SEAP reporter activity", "setting": "[2]; [7]", "value": 1.02}, {"measurement": "NF-kB SEAP reporter activity", "setting": "[2]; [8]", "value": 1.11}, {"measurement": "NF-kB SEAP reporter activity", "setting": "[2]; [9]", "value": 1.58}]}
{"smiles": "CN1Cc2c(ccc3c2OCO3)C2C(O)Cc3cc4c(cc3C21)OCO4", "note": "(stereo not drawn)", "values": [{"measurement": "NF-kB SEAP reporter activity", "setting": "[1]; [10]", "value": 1.6}, {"measurement": "NF-kB SEAP reporter activity", "setting": "[1]; [11]", "value": 1.66}, {"measurement": "NF-kB SEAP reporter activity", "setting": "[3]; agonist: LPS (TLR4) 0.1 ug/mL", "value": 2.16}, {"measurement": "NF-kB SEAP reporter activity", "setting": "[3]; [7]", "value": 1.75}, {"measurement": "NF-kB SEAP reporter activity", "setting": "[3]; [8]", "value": 1.42}, {"measurement": "NF-kB SEAP reporter activity", "setting": "[3]; [9]", "value": 2.18}]}
